Data reported in PubChem BioAssay.
For part of these data: Potency and affinity values are given separately. Activity calls are given as the source filed them. Where a call stands in place of a potency, no number is given. Unless noted, no rule for the calls is given here.

Assays:
[1] = target: Cell division control protein 42 homolog (Homo sapiens) (UniProt P60953); assay: activated mutant Cdc42 GTP-binding inhibitors, dose response, biochemical, multiplex bead flow cytometry, Bodipy-FL-GTP (AID 1333;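 active = fitted half-maximal concentration within the tested dose range, moderate curve steepness, a statistically real signal drop, and little compound fluorescence or tag-binding interference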)
Chain of Cell division control protein 42 homolog (Homo sapiens) (P60953 whole entry, looked up): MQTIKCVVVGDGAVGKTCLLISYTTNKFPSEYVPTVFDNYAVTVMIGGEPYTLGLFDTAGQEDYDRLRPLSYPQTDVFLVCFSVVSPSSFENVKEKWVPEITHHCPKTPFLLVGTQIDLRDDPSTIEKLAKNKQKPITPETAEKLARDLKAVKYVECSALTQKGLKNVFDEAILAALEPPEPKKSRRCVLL

[2] = target: Cell division control protein 42 homolog (Homo sapiens) (UniProt P60953); assay: wildtype Cdc42 GTP-binding inhibitors, dose response, biochemical, multiplex bead flow cytometry, Bodipy-FL-GTP (AID 1334;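 active = fitted half-maximal concentration within the tested range, moderate curve steepness, significant signal drop, and little compound fluorescence or bead-linkage interference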); conditions: bead-based flow cytometry, Bodipy-FL-GTP binding to GST-Cdc42; at 100 µM (top of the series) unless noted
[3] = target: GTPase HRas (Homo sapiens) (UniProt P01112); assay: inhibitors of GTP binding to wildtype Ras, dose response, biochemical, multiplex bead flow cytometry (AID 1335;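 active = fitted half-maximal concentration within 10 nM to 100 µM, steepness 0.5 to 2, significant signal drop, low assay interference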); conditions: bead-based flow cytometry, Bodipy-GTP binding to GST-Ras; at 100 µM (top of the series) unless noted
Chain of GTPase HRas (Homo sapiens) (P01112 whole entry, looked up): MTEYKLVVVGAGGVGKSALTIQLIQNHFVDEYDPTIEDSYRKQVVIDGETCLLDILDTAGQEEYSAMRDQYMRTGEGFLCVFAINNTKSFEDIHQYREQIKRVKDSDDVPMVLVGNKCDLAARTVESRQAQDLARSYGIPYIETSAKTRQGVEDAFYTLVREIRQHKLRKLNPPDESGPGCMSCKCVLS

[4] = tested on: Ras-related protein Rab-7a (dog), GTP binding; assay: Rab7 GTP binding inhibitors, potency, dose response, biochemical, wildtype, multiplex bead flow cytometry (AID 1336)
[5] = target: Ras-related C3 botulinum toxin substrate 1 (Homo sapiens) (UniProt P63000); assay: wildtype Rac1 GTP binding inhibitors, dose response, biochemical, multiplex bead flow cytometry (AID 1340;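 active = dose curve with midpoint inside tested range, moderate steepness, plateau gap beyond fit error, low compound glow and bead-link interference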); conditions: GST-Rac1 beads, Bodipy-FL-GTP binding; at 100 µM (top of the series) unless noted
[6] = target: GTPase HRas (Homo sapiens) (UniProt P01112); assay: activated Ras mutant GTP binding inhibitors, dose response, biochemical, multiplex bead flow cytometry (AID 1341;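 active = dose-response curve with midpoint inside the tested range, moderate steepness, significant amplitude and little compound fluorescence or bead-attachment interference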;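 also: GST-tagged constitutively activated Ras mutant immobilized on beads and multiplexed with other GTPases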)

Structure (SMILES)	outcome [1]	fluorescence, percent of control (lower = inhibition) [2] [%]	GTP binding, percent of control [3] [%]	outcome [4]	GTP binding signal, raw median fluorescence (lower = inhibition) (MCF (arbitrary fluorescence units)) [5]	outcome [6]
COc1cccc2c(SCC(=O)N/N=C/c3ccc(O)cc3O)cc(C)nc12	inactive	29.6	62.9	inactive	110	inactive
Cc1ccc(C(=O)OCc2nnc(-c3ccc(Br)cc3)o2)cc1	inactive	31.8	78.1	inactive	241	inactive
CC1=C(C(=O)Nc2ccccc2)C(c2ccc(Cl)cc2)n2c(s/c(=C/c3cccc(OCC(=O)O)c3)c2=O)=N1 (stereo not given)	inactive	26.5	75.3	inactive	176	inactive
CC(C)(C)C(=O)c1sc2nc(-c3cccs3)cc(C(F)(F)F)c2c1N	inactive	86.4	182	inactive	194	inactive
O=C(O)c1cccnc1SCc1cccc(Cl)c1	inactive	102	117	inactive	79.9	inactive
Cn1c(=O)c2c(ncn2CC(O)CNc2cccc(Cl)c2)n(C)c1=O (stereo not given)	inactive	47.1	101	inactive	363	inactive
COc1ccc(CNc2ccccc2C(=O)O)cc1	inactive	75.9	93.4	inactive	44.1	inactive
CCN(c1ccc(N=Cc2c(O)n(Cc3ccc(OC)cc3)c(=O)c3ccccc23)cc1)C(C)C	inactive	154	196	inactive	452	inactive
CN(C)c1ccc([C@@H]2[C@@H]([N+](=O)[O-])[C@H]3C=Cc4ccccc4N3[C@H]2C(=O)c2ccc(Cl)cc2)cc1	inactive	46.5	60.6	inactive	169	inactive
N#C/C(=C\c1ccc(-c2ccc(C(=O)O)cc2)o1)c1nc2ccccc2[nH]1	inactive	168	221	inactive	144	inactive
C=CCN1C(=O)/C(=C/c2ccc(N(C)C)cc2)S/C1=N\c1nnc(CC)s1	inactive	74.8	90.2	inactive	231	inactive
CCOc1ccc2nc(NC(=O)CSc3nc(-c4ccccc4)c(C#N)c(=O)[nH]3)sc2c1	inactive	25.1	70	inactive	240	inactive
O=C(Nc1ccc(S(=O)(=O)N2CCCc3ccccc32)cc1)C1CCCO1 (stereo not given)	inactive	33.2	79.9	inactive	286	inactive
O=C(N/N=C/c1ccc2nccnc2c1)c1cccc([N+](=O)[O-])c1	inactive	42.7	86.9	inactive	203	inactive
Fc1cccc(CSc2ccc3nnc(-c4cccnc4)n3n2)c1	inactive	33.8	73.3	inactive	183	inactive
CC1=C(C)CC(C(=O)c2cc(C)ccc2C)C(C(=O)O)C1 (stereo not given)	inactive	57.3	88.3	inactive	31	inactive
CCN1C(=O)/C(=C/C=C2/Sc3ccc4ccccc4c3N2CCO)SC1=S	inactive	27.6	59.2	inactive	179	inactive
O=S1(=O)N=C(N(CCO)/N=C/C=C/c2ccccc2)c2ccccc21	inactive	22.8	35.3	inactive	101	inactive
FC(F)(F)c1cccc(NC(=S)NNC(=S)NCc2ccccc2)c1	inactive	30.7	81.8	inactive	222	inactive
CC(=O)c1ccc(N2CCN(C(=O)c3ccc4c(=O)n(-c5ccccc5)c(=O)[nH]c4c3)CC2)cc1	inactive	35.7	84.8	inactive	304	inactive

Structure (SMILES)	outcome [1]	fluorescence, percent of control (lower = inhibition) [2] [%]	GTP binding, percent of control [3] [%]	outcome [4]	GTP binding signal, raw median fluorescence (lower = inhibition) (MCF (arbitrary fluorescence units)) [5]	outcome [6]
O=C(CCN1CCCC1Cc1ccccc1)c1ccc2c(c1)OCCO2 (stereo not given)	inactive	31.5	82.4	inactive	236	inactive
COc1ccc2oc(COc3ccccc3)c(C(=O)O)c2c1	inactive	59.6	87.3	inactive	29.6	inactive
Cc1nc2sccn2c1-c1nc(-c2cc3ccccc3o2)cs1	inactive	50.9	57.4	inactive	155	inactive
CC(=O)NC1CC2CCCC(C1)N2C(=O)Nc1ccc(Cl)c(C(F)(F)F)c1 (stereo not given)	inactive	91.1	146	inactive	174	inactive
O=C(O)C1(NCc2ccccc2Cl)CCCCC1	inactive	66	91.3	inactive	34.5	inactive
COc1cccc(C(=O)O)c1OCc1ccccc1Br	inactive	57	201	inactive	53.6	inactive
COc1cccc(Nc2ccccc2C(=O)O)c1	inactive	92.6	107	inactive	78.2	inactive
O=S(=O)(Cc1ccccc1)N1CCc2ccccc21	inactive	48.6	63.7	inactive	202	inactive
COc1cccc(-n2c(SCC(=O)NCCC3=CCCCC3)nc3n[nH]c(C)c3c2=N)c1	inactive	70.4	132	inactive	140	inactive
O=C(N/N=C/c1c(O)n(Cc2ccccc2)c(=O)c2ccccc12)c1cccnc1	inactive	18.5	75.7	inactive	87	inactive
CC(C)NC(=S)N=Nc1c(O)[nH]c2ccc([N+](=O)[O-])cc12	inactive	29.1	67.1	inactive	128	inactive
COc1cc2nc(/C=C/c3ccc(N(C)C)cc3)sc2cc1SC	inactive	121	122	inactive	238	inactive
Cc1ccc(CSCc2ccc(C(=O)O)o2)cc1	inactive	50.3	74.2	inactive	28.2	inactive
Cc1nc(N/N=C/c2ccc(O)cc2)c2cnn(-c3ccccc3)c2n1	inactive	30.2	73.5	inactive	191	inactive
O=C(Nc1cccc(Cl)c1)Nc1ccnc(-c2cccnc2)n1	inactive	33.8	72.8	inactive	155	inactive
N#Cc1c(C(F)(F)F)cc(-c2ccc(Cl)cc2)[nH]c1=O	inactive	27.5	66	inactive	178	inactive
CCOC(=O)/C=C1\SCC(=O)N1CCOc1cccc(Br)c1	inactive	94.9	164	inactive	185	inactive
CSc1nnc(-c2cc(Br)ccc2N=Cc2c(C)[nH]n(-c3ccccc3)c2=O)c(=O)[nH]1	inactive	24.2	67.4	inactive	183	inactive
OCCC1CN(Cc2cccc(O)c2)CCN1CCc1ccccc1 (stereo not given)	inactive	40.6	90.6	inactive	342	inactive
COc1ccc(/C=N/NC(=O)c2ccncc2)cc1Cn1nc([N+](=O)[O-])c(Br)c1C	inactive	38.6	75.7	inactive	144	inactive

Structure (SMILES)	outcome [1]	fluorescence, percent of control (lower = inhibition) [2] [%]	GTP binding, percent of control [3] [%]	outcome [4]	GTP binding signal, raw median fluorescence (lower = inhibition) (MCF (arbitrary fluorescence units)) [5]	outcome [6]
O=C(O)c1ccccc1NCc1ccc(Cl)cc1	inactive	79.2	95.6	inactive	50.2	inactive
COc1ccc(-c2csc(NC(=O)Cc3cccc4ccccc34)c2C(=O)O)cc1	inactive	27.2	66.7	inactive	187	inactive
NC(=S)Nc1cccc2cc3ccccc3cc12	inactive	75.3	120	inactive	137	inactive
CC1CCCN(c2ccc3nc4ccccc4c(=O)n3n2)C1 (stereo not given)	inactive	33.3	74.6	inactive	179	inactive
CCOC(=O)c1cc(C(=O)OCC)c2ccccn2c1=O	inactive	42.1	87.2	inactive	246	inactive
CCOCCCNc1nc(=S)[nH]c2cc(OC)c(OC)cc12	inactive	60.4	99.7	inactive	111	inactive
CCOc1cc(/C=C2/NC(=O)NC2=O)cc([N+](=O)[O-])c1O	inactive	28.3	64.7	inactive	146	inactive
O=c1c2ccccc2nc2c3ccccc3cnn12	inactive	46.9	88.4	inactive	175	inactive
O=[N+]([O-])c1cc2oc3c(c2c(C=NCc2ccccc2)c1O)CCCC3	inactive	44.5	58.7	inactive	179	inactive
Cc1ccc(O)c(C(=O)c2cnn(C(=O)Cc3csc(C)n3)c2)c1	inactive	37	86.3	inactive	242	inactive
CC(=O)Nc1ccc(NC(=O)CCn2nnc3ccccc32)cc1	inactive	35.7	81.1	inactive	251	inactive
Cc1cc(=O)[nH]c2c(N=Nc3ccc(O)cc3)c(N)nn12	inactive	31.3	69.7	inactive	161	inactive
Cc1ccc(-n2c(=O)cc(N3CCN(C(=O)c4ccco4)CC3)[nH]c2=O)cc1	inactive	36.6	81.3	inactive	286	inactive
COC(=O)c1cccc(NC(=O)c2nn(C)c(=O)c3ccccc23)c1	inactive	42.8	155	inactive	179	inactive
COc1ccc2cc(C)c3nnc(SCc4cccnc4)n3c2c1	inactive	32.1	76.7	inactive	221	inactive
Cc1ccc(Sc2nnc(-c3ccccc3)cc2C#N)cc1	inactive	104	178	inactive	185	inactive
C=CCc1ccccc1OCC(O)CN1CCN(C(=O)OCC)CC1 (stereo not given)	inactive	48.3	60.5	inactive	194	inactive
COc1ccccc1OCCn1cc(C(=O)O)c2ccccc21	inactive	102	139	inactive	87.3	inactive
Cc1nn(CCc2nn[nH]n2)c2nc(-c3ccc(C4CCCCC4)cc3)cc(C(F)(F)F)c12	inactive	22.1	79.4	inactive	249	inactive
CC(Sc1nnc(NC2CCCCC2)s1)C(=O)Nc1ccc2c(c1)C(=O)c1ccccc1C2=O (stereo not given)	inactive	49.1	61.4	inactive	161	inactive
